tested on: LXRa homodimer (NR concentration 270 nM); experiment: PBM binding z-score (relative to random genomic background probes); higher = stronger binding; sequences stand for … in GC…GCGATTGACAGCGTAGAATGAAGG
Outline: (§1)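 Ligand-free nuclear receptor dimers were applied to custom Agilent 4×180K protein-binding microarrays whose double-stranded probes carried direct-repeat seeds, single-nucleotide variants, half-site ablations and random human genomic background sequences in 34-nt variable regions. Incubation lasted 1 h. Binding z-scores were computed against the random background probes from regression-normalized fluorescence.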

Sequence | PBM binding z-score
TCAGACAGGTGAAGCTAACTCAGGTACGCAGTCG | -0.268
TAGCCTTGGTCATGCGGGCCAGTATAGTGTCGGC | -0.986
GTACCAAGGTGAATAGGTCGTTAATGAGTAGGCG | -0.0766
GCTTGTAGATCAACGTTAAGAAAGACTAAGCTAA | -0.371
TCTTGTAGATCAAAGGGTAAGAAAGCCGAAGCCT | -0.283
GCTGATAGGTCAACTGATGGTCAGCTAAAGCTCG | 0.669
CATACAGGGTCAGCTAGGGCAGAGTAGGGACGGC | -0.0929
AGTCAAAGTTCAGGACGATGTAACGTAAAGCACG | 0.938
TCTAGTTGGTCACGGTGGTCACACACGACGGGTA | -0.00168
CCGACTGGGGCAAGGTTGCCATAACGCACAGCCA | -0.461
CCTAGCGGGCCAGGGTCACTCAAGCATTTCGCTT | -0.501
AGAATGAGGTTGTACGTAGATCAGGGAAGAAAGT | 0.00374
AGAATGAGGTTATACGTACATCAGGGAAGAAAGT | 0.00405
TGGAGTAGGTTAGGGGCATTCAGAATGGCGTCGA | 0.271
CCTACTGGGCCATTCAGAGGCCATTGATCATATG | -0.0422
ATATGTAGGTTACGGGTCATTCAGGTTGGTTCGC | 2.11
TCGAGTAGGTTAGGGGTATTCAGAATGGCGTCGA | -0.105
CCTAGTTCGTCAAGGTCACACACGCTATAGGTAC | 2.75
TCTTTTAGTTGATTAGGGCAACCGAAACAGCGGA | 0.422
GCTAGCAGGGCATTTGGGTCACTCAATGACGGGC | -0.133

Sequence | PBM binding z-score
TGAATGAGGTTATAAGATCGGGGAACGTTGCAAA | -0.276
CGTCCCAGGTCAGAGAGGTCAGTGAATGCCGAGT | 2.6
CAAACTAGGGCAAAGGTCAAAGTCGAGCCAACCA | 4.3
CGAACTAGGTCATTGACGGGACAGTGAATAGTAA | 0.242
TCTTGTAGATCAACAGGCGGTTAAGAAAGATCGA | -0.388
ACTATTAGGTGACTTAGGGCAACCGATACGACGC | 0.428
TCTGCTACGTCAGTTGGTCAGCTAACGAGCTGCC | -1.04
CTCGAAAGGTCGTGCTCAAGTGAGTATACCAAAC | 0.0272
TAGCCTAGGTCATTCAGGGGCCAGGATAGAAAGC | 0.311
CCTCGGAGGACAACAGGAGGTGAGAGCTGCCAGA | -0.536
ACAGACAGGTGAGTGAAGGTAATTCAGCTGGACG | -0.0483
CTACCAAGGTGAACAAGCTCGTTGATTACTATTC | -0.188
TAGCCTAGGTAATGCGGGCCAGTATAGTGTCGGC | -0.66
CCTCGGAGGACAAAAGGAGGTCAGAGCTGCCAGA | 1.26
GCTTGTAGAGCAAGGTTAAGAAAGACTAAGCTAA | -0.567
TCATATAGGTAAAAGGAGAAAGTCGGTGTGGTAA | -0.0649
TCTAGCAGGCCAGAGGTTCACTCAAGAGGTACGG | -0.519
TCGAGTAGGTTCGGGGCATTCAGAATGGCGTCGA | -0.554
TCTATTAGTTGATTAGGGCAACCTAAACAGCGGA | 0.325
ATACCAAAGTGATCGTGAGGTCGTTGATACTAAC | 0.848

tested on: LXRb:RXRa (NR concentration 270 nM, RXRa partner concentration 90 nM); experiment: as above
Outline: as §1

Sequence | PBM binding z-score
TCAGACAGGTGAAGCTAACTCAGGTACGCAGTCG | 0.231
TAGCCTTGGTCATGCGGGCCAGTATAGTGTCGGC | -1.09
GTACCAAGGTGAATAGGTCGTTAATGAGTAGGCG | 0.302
GCTTGTAGATCAACGTTAAGAAAGACTAAGCTAA | -0.448
TCTTGTAGATCAAAGGGTAAGAAAGCCGAAGCCT | 0.288
GCTGATAGGTCAACTGATGGTCAGCTAAAGCTCG | 3.53
CATACAGGGTCAGCTAGGGCAGAGTAGGGACGGC | 2.23
AGTCAAAGTTCAGGACGATGTAACGTAAAGCACG | 1.8
TCTAGTTGGTCACGGTGGTCACACACGACGGGTA | 0.395
CCGACTGGGGCAAGGTTGCCATAACGCACAGCCA | -0.29
CCTAGCGGGCCAGGGTCACTCAAGCATTTCGCTT | 1.75
AGAATGAGGTTGTACGTAGATCAGGGAAGAAAGT | 0.364
AGAATGAGGTTATACGTACATCAGGGAAGAAAGT | 1.58
TGGAGTAGGTTAGGGGCATTCAGAATGGCGTCGA | 1.91
CCTACTGGGCCATTCAGAGGCCATTGATCATATG | -0.326
ATATGTAGGTTACGGGTCATTCAGGTTGGTTCGC | 3.61
TCGAGTAGGTTAGGGGTATTCAGAATGGCGTCGA | 1.01
CCTAGTTCGTCAAGGTCACACACGCTATAGGTAC | 4.06
TCTTTTAGTTGATTAGGGCAACCGAAACAGCGGA | 0.976
GCTAGCAGGGCATTTGGGTCACTCAATGACGGGC | 0.541

Sequence | PBM binding z-score
TGAATGAGGTTATAAGATCGGGGAACGTTGCAAA | 1.05
CGTCCCAGGTCAGAGAGGTCAGTGAATGCCGAGT | 3.58
CAAACTAGGGCAAAGGTCAAAGTCGAGCCAACCA | 6.01
CGAACTAGGTCATTGACGGGACAGTGAATAGTAA | 1.81
TCTTGTAGATCAACAGGCGGTTAAGAAAGATCGA | 0.205
ACTATTAGGTGACTTAGGGCAACCGATACGACGC | 0.142
TCTGCTACGTCAGTTGGTCAGCTAACGAGCTGCC | -1.12
CTCGAAAGGTCGTGCTCAAGTGAGTATACCAAAC | 3.51
TAGCCTAGGTCATTCAGGGGCCAGGATAGAAAGC | 2.77
CCTCGGAGGACAACAGGAGGTGAGAGCTGCCAGA | -0.619
ACAGACAGGTGAGTGAAGGTAATTCAGCTGGACG | -0.196
CTACCAAGGTGAACAAGCTCGTTGATTACTATTC | 0.479
TAGCCTAGGTAATGCGGGCCAGTATAGTGTCGGC | -1.17
CCTCGGAGGACAAAAGGAGGTCAGAGCTGCCAGA | 1.34
GCTTGTAGAGCAAGGTTAAGAAAGACTAAGCTAA | 0.174
TCATATAGGTAAAAGGAGAAAGTCGGTGTGGTAA | 0.573
TCTAGCAGGCCAGAGGTTCACTCAAGAGGTACGG | -0.224
TCGAGTAGGTTCGGGGCATTCAGAATGGCGTCGA | -0.184
TCTATTAGTTGATTAGGGCAACCTAAACAGCGGA | 0.595
ATACCAAAGTGATCGTGAGGTCGTTGATACTAAC | 0.923
